These results are taken from PubChem BioAssay (Tox21).

Several values for one entry are separate records, joined by “and”; a condition that tells them apart may be missing. Equal values may be shown once. Records with an inconclusive call do not appear. More than one record can exist for a structure, and the calls need not agree. Activity calls are given as the source filed them. Unless noted, the call rests on the fitted dose curve; in most records, active means well fitted curve in the direction sought with a large enough effect in the repeat runs; inconclusive means weak or mixed curves; inactive means no such curve, though single readings can be large; an effect the other way counts as inactive or inconclusive.

A short description of experiment [1]: qHTS assay to identify small molecule agonists of the estrogen receptor alpha (ER-alpha) signaling pathway in the presence of an antagonist - cell viability counter screen (AID 1259386).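 Further: cells exposed to compounds for 22 h at 37 °C before the viability read; nearly all actives have a fitted effect of over 30% in size.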 Further: potency means the concentration at half of the fitted maximal effect. On activity change, negative = cytotoxicity: series mostly up to about 92 µM. In outline: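 VM7Luc4E2, stripped-serum pre-culture 5 d; 24hr plating; +ICI-182,780 10.0nM final; cpds 15 conc, 22hr, 37C/5% CO2; CellTiter-Fluor added at 21hr, fluorescence 1hr later.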

In experiment [2] the target is Progesterone receptor (Homo sapiens) (UniProt P06401). The experiment can be described thus: qHTS assay to identify small molecule agonists of the progesterone receptor (PR) signaling pathway (AID 1346784; calls by dose curve; further: nearly all actives have a fitted effect of over 30% in size). A digest of the protocol: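 Agonist mode, quantitative HTS format in a HEK 293T line expressing a UAS-controlled beta-lactamase reporter; 16 hr compound exposure at 37C in 2% charcoal-stripped FBS, then LiveBLAzer B/G FRET fluorescence.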
(qHTS replaces the single test concentration by a dilution series.)

The nature of experiment [3]: qHTS assay to identify small molecule antagonists of the progesterone receptor (PR) signaling pathway - cell viability counter screen (AID 1346798). Further: nearly all actives have a fitted effect of over 50% in size. Further: potency means the concentration at half of the fitted maximal effect. On activity change, negative = cytotoxicity: series mostly up to about 92 µM. In outline:
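Same-well multiplex: after 16 hr at 37C with compound and R5020 stimulation, HEK293T cells carrying a UAS-bla reporter received LiveBLAzer substrate (2 hr RT), then CellTiter-Glo (30 min RT) for luminescent viability.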

Experiment [4] is described as follows: qHTS assay to identify small molecule agonists of the progesterone receptor (PR) signaling pathway - cell viability counter screen (AID 1346799; calls by dose curve; further: nearly all actives have a fitted effect of over 45% in size; further: potency means the concentration at half of the fitted maximal effect). In outline: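 Counter screen for cytotoxicity: compound-treated PR-UAS-bla HEK293T cells (16 hr, 37C, 5% CO2) were assayed with CellTiter-Glo, luminescence measured after 30 min at room temperature.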
Experiment [5] concerns the target Thyrotropin-releasing hormone receptor (Homo sapiens) (UniProt P34981). The experiment in a line: qHTS assay to identify small molecule antagonists of the thyrotropin-releasing hormone receptor (TRHR) signaling pathway (AID 1346877; active means well fitted inhibition curve with a large enough effect in the repeat runs, not every such curve was filed as active; further: series mostly up to about 51 µM). In outline:
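Intracellular calcium fluorescence, read kinetically every second over 3 min, reports TRH-evoked signalling in HEK293 cells carrying TRHR. Test compounds were added 5 min ahead of a 1 nM TRH challenge.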

For experiment [6] the target is unchanged. The experiment can be described thus: qHTS assay to identify small molecule agonists of the thyrotropin-releasing hormone receptor (TRHR) signaling pathway (AID 1346891; calls by dose curve;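 further: HEK293 cells expressing TRHR with calcium dye readout; series mostly up to about 58 µM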). In outline: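 Agonist-mode calcium mobilisation screen: TRHR-transfected HEK293 cells cultured overnight (18 h), dye-loaded for 2 h at 37 °C, exposed to compounds, and monitored by fluorescence for 3 min.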

Experiment [7] can be described thus: qHTS assay to identify small molecule antagonists of the TGF-beta/Smad signaling pathway - cell viability counter screen (AID 1346824). Further: nearly all actives have a fitted effect of over 50% in size. Further: potency means the concentration at half of the fitted maximal effect. A digest of the protocol: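 Cytotoxicity counter-screen run in the same wells as the beta-lactamase Smad reporter read: CellTiter-Glo luminescence after 30 min at room temperature. HEK 293T SBE-bla cells had 5 hr compound exposure at 37 C with TGF-beta1 (0.25 ng/mL stock).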

Experiment [8] is described as follows: qHTS assay to identify small molecule agonists of the TGF-beta/Smad signaling pathway - cell viability counter screen (AID 1346829). Further: nearly all actives have a fitted effect of over 45% in size. Further: potency means the concentration at half of the fitted maximal effect. On activity change, negative = cytotoxicity: top concentration of the series differs between compounds. In outline: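 SBE-bla HEK 293T cells plated overnight, compound exposure 5 hr at 37 C. Viability read in the same wells by CellTiter-Glo luminescence after 30 min at room temperature, following the beta-lactamase read.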
Experiment [9] is described as follows: qHTS assay to identify small molecule agonists of the TGF-beta/Smad signaling pathway (AID 1346859; active means well fitted activation curve with a large enough effect in the signal ratio in the repeat runs, not every such curve was filed as active; the % refers to the signal ratio; further: series mostly up to about 77 µM). A digest of the protocol: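 Smad-responsive beta-lactamase reporter cells (HEK 293T) received compounds from DMSO stocks after overnight attachment, were incubated 5 hr, then treated 2 hr with FRET substrate before dual-emission fluorescence measurement (405 nm excitation).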

In experiment [10] the target is Progesterone receptor (Homo sapiens) (UniProt P06401). The experiment in a line: qHTS assay to identify small molecule antagonists of the progesterone receptor (PR) signaling pathway (AID 1346795; active means well fitted inhibition curve with a large enough effect in the signal ratio in the repeat runs, not every such curve was filed as active; the % refers to the signal ratio). A digest of the protocol: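 HEK293T PR-UAS-bla reporter cells in charcoal-stripped serum (2%) received compound after a 6 hr settling period, followed by R5020 agonist at 1 nM final; 16 hr incubation preceded the FRET substrate step and fluorescence measurement.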
On the % scale 0 is the no-effect control and ±100 the full control effect.

Progesterone receptor (Homo sapiens), sequence (P06401 whole entry, looked up): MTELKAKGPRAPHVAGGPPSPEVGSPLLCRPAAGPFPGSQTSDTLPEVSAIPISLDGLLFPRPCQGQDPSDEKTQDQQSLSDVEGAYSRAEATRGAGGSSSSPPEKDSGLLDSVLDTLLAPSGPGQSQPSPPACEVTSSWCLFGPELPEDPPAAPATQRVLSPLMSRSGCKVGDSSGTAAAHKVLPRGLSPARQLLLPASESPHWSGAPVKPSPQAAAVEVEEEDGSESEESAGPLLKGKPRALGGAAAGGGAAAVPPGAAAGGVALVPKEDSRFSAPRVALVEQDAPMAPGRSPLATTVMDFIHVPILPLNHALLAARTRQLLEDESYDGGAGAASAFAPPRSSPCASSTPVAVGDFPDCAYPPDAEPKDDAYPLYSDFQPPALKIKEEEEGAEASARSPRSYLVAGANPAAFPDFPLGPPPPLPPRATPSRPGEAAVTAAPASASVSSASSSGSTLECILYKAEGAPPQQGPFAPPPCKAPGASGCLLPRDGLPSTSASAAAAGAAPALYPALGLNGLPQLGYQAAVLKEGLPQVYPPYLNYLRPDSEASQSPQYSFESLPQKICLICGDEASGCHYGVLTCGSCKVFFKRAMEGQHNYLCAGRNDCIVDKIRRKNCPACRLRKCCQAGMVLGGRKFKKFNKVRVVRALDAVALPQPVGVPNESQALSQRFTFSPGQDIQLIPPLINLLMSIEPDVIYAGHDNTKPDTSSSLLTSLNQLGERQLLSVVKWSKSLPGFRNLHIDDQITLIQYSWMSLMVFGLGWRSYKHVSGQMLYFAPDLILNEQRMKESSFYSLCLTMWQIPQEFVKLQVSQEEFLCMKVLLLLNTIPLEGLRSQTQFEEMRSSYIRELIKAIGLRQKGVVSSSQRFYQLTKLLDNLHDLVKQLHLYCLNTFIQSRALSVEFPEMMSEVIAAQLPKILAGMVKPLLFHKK
Thyrotropin-releasing hormone receptor (Homo sapiens), sequence (P34981 whole entry, looked up): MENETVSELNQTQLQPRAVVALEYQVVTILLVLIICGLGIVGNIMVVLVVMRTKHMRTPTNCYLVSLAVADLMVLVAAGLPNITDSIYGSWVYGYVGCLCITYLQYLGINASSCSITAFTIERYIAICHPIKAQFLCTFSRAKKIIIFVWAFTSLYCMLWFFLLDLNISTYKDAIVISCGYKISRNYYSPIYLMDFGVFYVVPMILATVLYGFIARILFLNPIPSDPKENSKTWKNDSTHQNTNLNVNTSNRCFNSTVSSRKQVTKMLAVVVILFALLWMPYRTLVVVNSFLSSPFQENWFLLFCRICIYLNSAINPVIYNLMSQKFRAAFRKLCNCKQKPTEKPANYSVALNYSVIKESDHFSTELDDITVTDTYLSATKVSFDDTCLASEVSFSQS

Regarding `C[C@@H](NCCCc1cccc(C(F)(F)F)c1)c1cccc2ccccc12`, the Potency entry in experiment [1], in experiment [2], in experiment [5] and in [6] was “inactive” throughout. For the same compound, the Potency in experiment [3] is 26.6 µM (active); in experiment [4], 23.7 µM (active).

With `O=C(OCC1CO1)C1CCCCC1C(=O)OCC1CO1` (stereo unspecified), the Potency result in experiment [1], in experiment [2], in experiment [3], in experiment [7] and in experiment [8] was “inactive” throughout.

For `CSc1ccc(C(=O)c2[nH]c(=O)[nH]c2C)cc1`, the Potency result in experiment [1], in experiment [2], in experiment [3], in experiment [4], in experiment [7] and in experiment [8] was “inactive” in each case. Besides, the Potency entry in [9] is “inactive”.

In the case of `Fc1ccc([C@@H]2CCNC[C@H]2COc2ccc3c(c2)OCO3)cc1`, the Potency result in experiment [1], in experiment [2], in experiment [3], in [7], in experiment [8] and in experiment [9] was “inactive” each time. The Potency entry in experiment [5] and in experiment [6] was “inactive” each time.

With `COc1c(C)c2c(c(O)c1C/C=C(\C)CCC(=O)O)C(=O)OC2`, the Potency entry in [1], in experiment [2], in experiment [8], in experiment [5] and in experiment [6] was “inactive” throughout. For the same compound, the Potency in [3] was 0.119 µM (active).

Regarding `O=C1C=CC(=O)N1c1ccc(Cc2ccc(N3C(=O)C=CC3=O)cc2)cc1`, the Potency entry in experiment [1], in [2], in experiment [3], in [4], in [7] and in experiment [9] was “inactive” each time. The Potency entry in [6] was “inactive”. Moreover, the Potency in experiment [8] was 61.6 µM (active).

Consider `Clc1ccc2nsnc2c1NC1=NCCN1`, for which the Potency entry in [1], in experiment [2], in experiment [3], in [4], in experiment [7] and in experiment [8] was “inactive” throughout. In addition, the Potency entry in experiment [9] was “inactive”.

In the case of `Cc1cccc(CN2CCN(C(c3ccccc3)c3ccc(Cl)cc3)CC2)c1` (stereo unspecified), the Potency result in [1], in experiment [2], in [3], in experiment [7], in [8] and in experiment [9] was “inactive” each time. In addition, the Potency result in experiment [5] and in [6] was “inactive” throughout.

On to `Oc1cccc2cc3cccc(O)c3c(O)c12`, for which the Potency result in [1], in experiment [2], in experiment [3], in experiment [4], in experiment [7] and in experiment [8] was “inactive” throughout. The Potency entry in experiment [9] is “inactive”.

As to `CN(C)[C@@H]1C(=O)C(C(N)=O)=C(O)[C@@]2(O)C(=O)C3=C(O)c4c(O)cccc4C[C@H]3C[C@@H]12`, the Potency entry in experiment [1], in experiment [2], in [3], in [4], in experiment [7] and in [8] was “inactive” in each case. The Potency entry in experiment [5] and in experiment [6] was “inactive” each time.

Turning to `COc1ccc(-c2ccc3cc(C(=O)O)ccc3c2)cc1C12CC3CC(CC(C3)C1)C2`, the Potency entry in experiment [1], in experiment [2], in experiment [3], in [4], in experiment [7] and in [9] was “inactive” in each case. For the same compound, the Potency entry in experiment [5] and in experiment [6] was “inactive” throughout.

`NNc1nc(-c2ccc([N+](=O)[O-])cc2)cs1`: in experiment [1], the Potency was 24.3 µM (active). Moreover, the Potency result in [2], in experiment [3], in experiment [7], in [9], in experiment [5] and in [6] was “inactive” each time.

In the case of `CCCN(CCC)C(=O)C(CCC(=O)OCCCN1CCN(CCOC(=O)Cc2c(C)n(C(=O)c3ccc(Cl)cc3)c3ccc(OC)cc23)CC1)NC(=O)c1ccccc1` (stereo unspecified), the Potency in experiment [1] was 21.1 µM (active). The Potency entry in [2], in [3], in experiment [4], in [7] and in experiment [8] was “inactive” in each case.

Turning to `O=c1[nH]cnc2nc[nH]c12`, the Potency result in experiment [1], in experiment [2], in experiment [3], in [4], in [7] and in experiment [8] was “inactive” in each case. The Potency entry in [9] and in experiment [6] was “inactive” throughout.

Take `CCCCCCCCn1sc(Cl)c(Cl)c1=O`: the Potency result in experiment [1], in [2], in experiment [3], in [4] and in experiment [6] was “inactive” in each case. For the same compound, the Potency is 21.9 µM (active) in [7] and 34.7 µM (active) in experiment [8].

Regarding `O=C(OC[C@H]1O[C@@H](OC(=O)c2cc(O)c(O)c(OC(=O)c3cc(O)c(O)c(O)c3)c2)[C@H](OC(=O)c2cc(O)c(O)c(OC(=O)c3cc(O)c(O)c(O)c3)c2)[C@@H](OC(=O)c2cc(O)c(O)c(OC(=O)c3cc(O)c(O)c(O)c3)c2)[C@@H]1OC(=O)c1cc(O)c(O)c(OC(=O)c2cc(O)c(O)c(O)c2)c1)c1cc(O)c(O)c(OC(=O)c2cc(O)c(O)c(O)c2)c1`, the Potency in experiment [1] was 18.5 µM (active). Moreover, the activation in experiment [2] is 2.55% [at 19 µM] (inactive); in [9], -3.84% [at 15.8 µM] (inactive); in [6], 0.113% [at 11.8 µM] (inactive). The activity change, negative = cytotoxicity was -7.91% [at 18.9 µM] (inactive) in experiment [3], 9.14% [at 19 µM] (inactive) in [4] and 7.05% [at 15.8 µM] (inactive) in [8]. The viability change, negative = cytotoxic in [7] was 3.78% [at 15.8 µM] (inactive). The activity, negative = inhibition in [5] was 4.26% [at 10.5 µM] (inactive).

For `CCCCN1CCCC[C@H]1C(=O)Nc1c(C)cccc1C`, the Potency result in [1], in experiment [2], in [10], in experiment [7], in experiment [8] and in experiment [9] was “inactive” throughout. For the same compound, the Potency entry in [5] and in experiment [6] was “inactive” throughout.

With `NC(=NCCCCCCN=C(N)/N=C(\N)Nc1ccc(Cl)cc1)/N=C(\N)Nc1ccc(Cl)cc1`, the Potency result in [1], in experiment [2], in experiment [3], in [4] and in experiment [9] was “inactive” in each case. The Potency in [8] was 35.3 µM (active) and 48.7 µM (active) and inactive.

Take `CCCCCCCCCCCCCCCC[N+](C)(C)CCN(Cc1ccc(OC)cc1)c1ncccn1`: the Potency result in [1], in experiment [2], in experiment [9], in experiment [5] and in experiment [6] was “inactive” each time. Also, the Potency is 29.8 µM (active) in experiment [3] and 21.1 µM (active) in [4].

With `COC(=O)c1cc(Cl)ccc1OC`, the Potency entry in experiment [1], in experiment [2], in experiment [3], in experiment [4], in experiment [7] and in experiment [8] was “inactive” in each case. For the same compound, the Potency result in experiment [9], in experiment [5] and in experiment [6] was “inactive” in each case.

With `CCCCN1C(=O)[C@@H]([C@H](O)C2CCCCC2)NC(=O)C12CCN(Cc1ccc(Oc3ccc(C(=O)O)cc3)cc1)CC2`, the Potency entry in [1], in experiment [2], in [3], in experiment [7], in experiment [8] and in experiment [6] was “inactive” throughout.
